The results in this text go back to PubChem BioAssay AID1220 (Sanford-Burnham Center for Chemical Genomics, 2008).

The inhibition is the change of the read-out against control, counted positive when it falls.

Out of some 190,000 compounds screened, about 1,300 (0.68%) were called active. No stated cut-off is given here; in the data, active means inhibition above about 50%; inactive means the rest. Only a selection was taken, and actives are over-represented in it overall.

The target in the assay is Mannose-6-phosphate isomerase (Homo sapiens) (UniProt P34949). The assay is described as follows: human PMI inhibitors, high substrate, primary screen, biochemical, fluorescence intensity, high mannose 6-phosphate (AID 1220). The following applies: recombinant PMI enzyme, coupled fluorescence intensity; at 20 µM; active compounds read high.
Mannose-6-phosphate isomerase (Homo sapiens), sequence (P34949 whole entry, looked up): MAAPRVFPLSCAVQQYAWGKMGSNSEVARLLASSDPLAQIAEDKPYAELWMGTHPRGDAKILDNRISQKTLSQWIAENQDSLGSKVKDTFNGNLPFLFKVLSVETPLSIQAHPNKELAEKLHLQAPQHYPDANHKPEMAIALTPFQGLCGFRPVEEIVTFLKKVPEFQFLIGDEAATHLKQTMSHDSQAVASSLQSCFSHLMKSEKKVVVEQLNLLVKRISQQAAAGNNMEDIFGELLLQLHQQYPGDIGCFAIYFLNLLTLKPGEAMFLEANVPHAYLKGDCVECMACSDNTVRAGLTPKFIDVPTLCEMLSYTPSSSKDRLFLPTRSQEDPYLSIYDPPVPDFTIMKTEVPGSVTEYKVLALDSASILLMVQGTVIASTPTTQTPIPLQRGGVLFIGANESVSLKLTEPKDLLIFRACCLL
With `CCOc1cc(N2CCOCC2)c(OCC)cc1NC(=O)COC(=O)c1ccccc1C`, the inhibition was 11.5% (inactive).
With `O=C(NCC(=O)N1CCN(S(=O)(=O)c2cccs2)CC1)c1ccc(Cl)cc1` the figure was 5.3% (inactive); with `C=CCn1c(O)c(C(CC)=NCCN2CCOCC2)c(=O)[nH]c1=O`, -15.4% (inactive).
Next, `C=CCn1c(O)c(CN2CCN(Cc3ccccc3)CC2)c(C)c(C#N)c1=O`: 15.6% (inactive); `CCOc1cc(NC(=S)Nc2ccc(Cl)cc2)c(OCC)cc1NC(C)=O`: 55.9% (active).
Next, `COc1ccccc1-n1cnnc1SCC(=O)N1CCN(S(=O)(=O)c2ccccc2)CC1`: 4.9% (inactive).
`Cc1c(Cc2ccccc2)c(=O)oc2c(CN(C)C)c(O)c(Cl)cc12`: the inhibition was 7.5% (inactive).
Next, `S=C(NCCc1ccccc1)Nc1ccc(Nc2ccccc2)cc1`: 0% (inactive).
`COC(=O)c1ccccc1NC(=S)N1CCN(c2ccccn2)CC1`: the inhibition is 5.5% (inactive).
With `COc1cc(C(=O)ON=C2C(C)=CC(=O)C=C2C)cc(OC)c1OC` the figure was 71.8% (active); with `CCC(C(=O)OCC(=O)Nc1ccc(OC)cc1OC)c1ccccc1` (stereo not drawn), 10.5% (inactive).
With `CCOC(=O)c1cc2cc(OC)ccc2[nH]1` the figure was -9.7% (inactive); with `O=C1/C(=C\c2cccs2)SC(=S)N1C1CCS(=O)(=O)C1` (stereo not drawn), 12% (inactive).
`Nc1ccc2nc(C3CCCCC3)[nH]c2c1`: the inhibition was 32.3% (inactive).
Next, `O=C(/C=C/c1ccc(Br)o1)NCCCN1CCOCC1`: -2.7% (inactive).
Regarding `COC(=O)C1=C(C)NC2=C(C(=O)CCC2)C1c1cn(Cc2ccc(Br)cc2)nc1-c1ccccc1` (stereo not drawn), the inhibition was 13.4% (inactive).
Next, `CCC(C)(C)n1nnnc1CN1CCC(NC(=O)c2ccc(Br)cc2)CC1`: 7% (inactive); `CCOc1cc(/C=C2\C(=O)N(Cc3ccc(C)cc3)C(C)=C2C(=O)OC)ccc1O`: 53.3% (active); `Nc1cc(Cl)nc(N/N=C/c2c(O)ccc3ccccc23)n1`: 13.3% (inactive).
Next, `CCc1nnc(NC(=O)CCC(=O)N2CCN(CCc3ccccc3)CC2)s1`: -5.9% (inactive); `CN(C)C(=C(C#N)C#N)N1CCN(c2ccc(Cl)c(Cl)c2)CC1`: 6.1% (inactive); `CCC(=O)Nc1c(C#N)c2nc3ccccc3nc2n1-c1ccccc1C`: 24.5% (inactive).
Regarding `Cc1ccsc1/C=N/N=C1\C(=O)Nc2ccccc21`, the inhibition was 5.3% (inactive).
For the molecule `COc1oc(-c2ccccc2C)nc1C(F)(F)F`, the inhibition is 1.8% (inactive).
With `COc1ccc(N2CSC3=C(C#N)C(c4ccc(OC)c(OC)c4)CC(=O)N3C2)c(OC)c1` (stereo not drawn) the figure was -8.6% (inactive); with `c1ccc(N2CCN(Cc3ccnc4ccccc34)CC2)cc1`, -101% (inactive).
Next, `CCOC(=O)c1ccc(N/C=C2/CCCC(C)C2=O)cc1` (stereo not drawn): 8.1% (inactive); `CCOC(=O)c1c(C)nc2c(c1-c1ccccc1)C(=O)c1ccccc1-2`: -34.4% (inactive).
With `CCOc1cc(-c2c(C#N)c(N)nc3c2CCCC3)ccc1O` the figure was 12.6% (inactive).
Turning to `COc1ccc(N(C(=O)Cn2nnc3ccccc32)C(C(=O)NC(C)(C)C)c2ccc(OC)c(O)c2)cc1` (stereo not drawn), the inhibition was -4% (inactive).
Next, `C/C(CCc1ccco1)=N/NC(=O)CCC(=O)Nc1ccc(Br)cc1`: 7.1% (inactive); `Cc1cc(C(=O)C(=O)O)c(C)n1-c1ccc(Cl)c(Cl)c1`: -3% (inactive); `CCCN1CCCc2cc(CN)ccc21`: 50.4% (active).
Next, `COc1ccc(CCNC2CC(=O)N(CCc3ccc(OC)c(OC)c3)C2=O)cc1OC` (stereo not drawn): 1.6% (inactive).
Next, `O=C(c1cc(-c2ccco2)on1)N1CCN(c2ccccc2)CC1`: 53.3% (active); `O=C(O)COc1ccc(/C=N/NC(=O)C2CCCN2S(=O)(=O)c2ccc(Cl)cc2)cc1` (stereo not drawn): -3.5% (inactive); `Cc1ccc(S(=O)(=O)N2CCN(Cc3nc4ccccc4[nH]3)CC2)cc1C`: -2.8% (inactive).
On to `COc1cc(C=C(c2nc3ccccc3s2)c2nc3ccccc3s2)ccc1O`, for which the inhibition was 34.4% (inactive).
Next, `C=C(C)C1Cc2c(C)nn(-c3ccccn3)c2C1` (stereo not drawn): -10.9% (inactive); `CC1CCCCN1CCNC(=O)Cn1nc(-c2ccccc2)ccc1=O` (stereo not drawn): -4.4% (inactive); `Fc1ccc(C2=Nc3cccc4cccc(c34)N2)cc1`: 45.2% (inactive).
Next, `N#Cc1cc2c(nc1SC1CC(=O)N(c3ccccc3)C1=O)CCC2` (stereo not drawn): 35.2% (inactive).
With `CCOC(=O)C(C(=O)OCC)c1cc(Br)c2noc3c2c1C(=O)c1ccccc1-3` the figure was 52.1% (active).
Turning to `O=C(c1noc2c1CCCC2)N1CCN(c2ccccc2)CC1`, the inhibition is 3.6% (inactive).
With `CCOC(=O)c1cc2cc3ccccc3cc2[nH]1` the figure was 53.2% (active); with `CCCC(CCC(=O)Nc1cc([N+](=O)[O-])ccc1O)C(=O)O` (stereo not drawn), 11% (inactive); with `CCOC(=O)C1CCCN(c2cc(NCCCO)c([N+](=O)[O-])c3nonc23)C1` (stereo not drawn), 55.2% (active).
Next, `C/C(=N\NC(=O)CN(c1ccccc1)S(=O)(=O)c1ccccc1[N+](=O)[O-])C(C)(C)C`: 8.8% (inactive); `CCN(CC)C1=CC2=CC(=C(C#N)C#N)CCC2CC1` (stereo not drawn): 50.6% (active); `CCN1C(=O)c2cccc3c(NC(=O)c4ccc(S(=O)(=O)N(C)C)cc4)ccc1c23`: 13.6% (inactive).
With `O=C1N/C(=C/c2ccc(N3CCOCC3)o2)C(=O)N1c1cccc(Cl)c1` the figure was 15.3% (inactive); with `CC(C(=O)NC1CCCC1)N(Cc1ccco1)C(=O)c1snc(C(=O)NC2CCCC2)c1N` (stereo not drawn), 4% (inactive).
In the case of `O=C(O)c1cccc(N2C(=O)/C(=C/c3ccc(SCc4ccc(Cl)cc4)o3)SC2=S)c1`, the inhibition is 67.9% (active).
With `COc1cc(/C=C2\SC(c3ccc(C)cc3)=NC2=O)cc(OC)c1O` the figure was 26.7% (inactive); with `COc1ccc(-c2nnc3ccc(SCC(=O)N4CCOCC4)nn23)cc1`, -2.8% (inactive).
With `CCOC(=O)c1c(C)oc2c1cc(O)c1ccccc12` the figure was 54.3% (active).
Take `Cc1ccc2cc(C=O)c(N(C)C)nc2c1`: the inhibition is 8.2% (inactive).
With `O=C(Oc1ccc(/C=N/NC(=O)c2ccccc2O)cc1)c1ccccc1` the figure was -12.7% (inactive); with `C#CCNC(=O)C1=C[C@@H](c2ccccc2)C[C@@H](OCc2ccc(CO)cc2)O1`, 28.3% (inactive); with `COc1ccccc1NC(=O)c1ccc(-c2ccc(Br)cc2)o1`, 7.4% (inactive).
Next, `O=C1CCCC/C1=C\Nc1ccc(O)cc1`: 25% (inactive); `Cc1nc2c3cc(F)ccc3n(Cc3ccccc3F)c2s1`: 14.7% (inactive).
In the case of `CNS(=O)(=O)c1cc(C(=O)OCC(=O)NC2CCCc3ccccc32)ccc1Cl` (stereo not drawn), the inhibition is 9.4% (inactive).
Next, `Cc1ccccc1/C=N\NC(=O)c1ccccc1-n1cccc1`: 15.6% (inactive); `Cc1ccc(S(=O)(=O)N2CCCCC2)cc1NC(=O)COC(=O)C1CC2C=CC1C2` (stereo not drawn): 11% (inactive).
With `COc1ccc(CN2C(=O)Cc3c2nc(N)c2c(N)nc(N4CCCCC4)c(C#N)c32)cc1` the figure was 37.8% (inactive); with `CCN(CC)c1ccc(/C=N/N=C(N)N)c(O)c1`, 64% (active); with `CCc1ccccc1NC(=O)Nc1ccc(F)cc1F`, -2.1% (inactive).
Next, `CCN(C#N)c1nc(NC(C)C)nc(NC(C)(C)C)n1`: 5.4% (inactive).
On to `CCn1c(N)nc2c1c(=O)n(C)c(=O)n2C`, for which the inhibition was -1.8% (inactive).
With `Cc1cc(NC(=O)CCCC(=O)NCc2cccs2)no1` the figure was 3.8% (inactive); with `COc1ccccc1NC(=O)c1cnc2c(-c3ccccc3)c(C)nn2c1C`, 8.9% (inactive).
With `COc1ccc(/C=C/C2=NC(=C\N(C)C)/C(=O)O2)cc1` the figure was 5.3% (inactive).
With `Cc1ccc(N(C(=O)C2CCCO2)C2C=CS(=O)(=O)C2)cc1Cl` (stereo not drawn) the figure was 0.2% (inactive).
As for `COc1ccccc1NC(=O)Nc1ccc2[nH]c(=O)[nH]c2c1`, the inhibition was 6.1% (inactive).
With `COCCOc1ccc(C(F)(F)F)cc1N` the figure was 8.3% (inactive); with `CC1CCN(S(=O)(=O)c2ccc3c(c2)oc(=O)n3CC(=O)N2CCc3ccccc3C2)CC1`, -7.5% (inactive).
Next, `Cc1ccc(NS(=O)(=O)c2cc([N+](=O)[O-])ccc2NNC(=S)Nc2cc(C)ccc2C)c(C)c1`: 9.1% (inactive); `Oc1ccc2ccccc2c1/C=N/n1cnnc1`: 40.6% (inactive); `Cc1cc(N2CCN(c3ccc([N+](=O)[O-])c4cccnc34)CC2)c2ccccc2n1`: 46.7% (inactive).
Next, `CC(=O)Nc1ccc(C(=O)OCC(=O)Nc2ccccc2Sc2ccccc2)cc1`: 2.4% (inactive); `O=C1c2ccccc2C(=O)N1CCN1CCCCC1`: 2.7% (inactive).
Consider `Cc1sc(NC(=O)CCCC(=O)O)c(C(N)=O)c1-c1ccccc1`, for which the inhibition was -5.5% (inactive).
As to `CCOc1cc(-c2cc(N)n[nH]2)cc(OCC)c1OCC`, the inhibition is 61.2% (active).
With `CN(C)CCCN1C(=O)c2cccc3c(Br)ccc(c23)C1=O` the figure was 52% (active); with `Cc1cc(N)n(-c2ccc(C(=O)O)cc2)n1`, 2.1% (inactive).
With `Cc1cccc(NS(=O)(=O)c2ccc(Br)s2)n1` the figure was -4.4% (inactive); with `Cc1ccn2c(-c3csc(NCc4ccco4)n3)c(C)nc2c1`, 48.7% (inactive).
Take `Cc1[nH]c2c(C)cccc2c1CCNC(=O)c1ccc2c(c1[N+](=O)[O-])C(=O)c1ccccc1C2=O`: the inhibition was 55.5% (active).
With `COc1cc(N2CCCC2)c(OC)cc1C=O`, the inhibition was 53.6% (active).
Next, `COC1(NC(=O)c2ccccc2)C(C)=CC(=O)C=C1C`: 6.7% (inactive).
With `Cc1cccc(N2C(=O)CC(N3CCOCC3)C2=O)c1` (stereo not drawn) the figure was -1.5% (inactive); with `CS(=O)(=O)N1CCN(c2ccc([N+](=O)[O-])c(SCc3ccco3)c2)CC1`, 43.6% (inactive).
With `CC(NC(=O)Cc1ccccc1[N+](=O)[O-])c1ccccc1` (stereo not drawn) the figure was 7.4% (inactive); with `CC(=O)Nc1ccc2ccccc2c1`, 6.5% (inactive).
`CC1(C)CC(=O)C(C=Nc2ccc3c(c2)OCO3)=C(O)C1`: the inhibition was 14.2% (inactive).
Next, `Cc1nn(-c2ccc(Cl)cc2)c(N)c1C(O)(CSc1nccn1C)C(F)(F)F` (stereo not drawn): 10.3% (inactive); `O=C1CC(=O)C(n2cncn2)C(c2ccc(Cl)cc2Cl)C1` (stereo not drawn): 14.4% (inactive).
